High-throughput results (PubChem)
Shown are actives, neighbours in structure and some others; about 7.3% of the full set was active somewhere.
Tau fibril FP: blocks human tau fibril formation measured by polarization | P10636 | K18 P301L tau heparin fibrillization, Alexa594 FP, 6 h | Potency, µM (top dose mostly 57.7 µM), for the others: at the highest dose activity, negative = inhibition, usual class: inhibitors | hit rate 0.39% among 280,000 | AID 1468; also: nearly all actives have a fitted effect of over 55% in size
Target sequence (P10636 561-689 P618L limits assumed): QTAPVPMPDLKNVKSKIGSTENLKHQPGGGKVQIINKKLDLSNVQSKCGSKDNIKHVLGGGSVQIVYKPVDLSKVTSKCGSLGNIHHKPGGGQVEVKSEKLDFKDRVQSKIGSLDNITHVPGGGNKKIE
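Quantitative HTS format: compounds meet 15 uM recombinant K18 P301L tau and Alexa 594-tau tracer in 100 mM sodium acetate pH 7; 20 uM heparin triggers fibrillization at 37 C over 6 hr; FP gives the signal.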
Tau fluor cs: counter-screen for tau fibril formation inhibitors; Potency, µM (doses to about 57.7 µM), for the others: at the highest dose activity change, negative = decrease; tau K18 P301L Alexa594 fluorescence, heparin fibrillization; hit rate 0.93% among 280,000; AID 1463; also: nearly all actives have a fitted effect of over 55% in size
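Human K18 P301L tau (15 uM unlabeled plus 0.24 uM Alexa 594-labeled, final) in 100 mM sodium acetate pH 7 was mixed with compound and 20 uM heparin and incubated 6 hr at 37 C.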
Tau ThT inhib: blocks human tau fibril formation measured by thioflavin T; P10636; recombinant tau K18 P301L (four-repeat tau fragment), heparin-induced fibrillization, ThT fluorescence; Potency, µM (top dose mostly 57.4 µM), for inactives: top-dose activity, negative = inhibition, usual class: inhibitors; hit rate 2.1% among 270,000; also: nearly all actives have a fitted effect of over 55% in size
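Heparin-induced fibrillization of the P301L-mutant K18 repeat-domain fragment of human tau was followed by ThT binding in quantitative high-throughput format.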
Gal4-VP16 FLuc: Gal4-VP16 reporter inhibition counter-screen; Drosophila S2 Gal4-VP16 UAS-luciferase, luminescence, 20 h; Potency, µM (titrated, usually from 53.6 µM), for inactives: at the top dose activity, negative = inhibition, actives largely listed as inhibitors; hit rate 3.5% among 310,000; AID 2546;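 also: Gal4-VP16 expression switched on by copper sulfate through the metallothionein promoter; nearly all actives have a fitted effect of over 50% in size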
RORgamma inh: ROR gamma (mouse) transcription inhibition. P51450. Drosophila S2 Gal4-RORgamma UAS-luciferase reporter, 20 h. Potency, µM (top dose mostly 53.6 µM), without a hit: at the highest dose activity change, negative = inhibition, hits mostly inhibitors. hit rate 5.4% among 310,000; also: nearly all actives have a fitted effect of over 60% in size
Target sequence (P51450 whole entry, looked up, the tested form may be a part): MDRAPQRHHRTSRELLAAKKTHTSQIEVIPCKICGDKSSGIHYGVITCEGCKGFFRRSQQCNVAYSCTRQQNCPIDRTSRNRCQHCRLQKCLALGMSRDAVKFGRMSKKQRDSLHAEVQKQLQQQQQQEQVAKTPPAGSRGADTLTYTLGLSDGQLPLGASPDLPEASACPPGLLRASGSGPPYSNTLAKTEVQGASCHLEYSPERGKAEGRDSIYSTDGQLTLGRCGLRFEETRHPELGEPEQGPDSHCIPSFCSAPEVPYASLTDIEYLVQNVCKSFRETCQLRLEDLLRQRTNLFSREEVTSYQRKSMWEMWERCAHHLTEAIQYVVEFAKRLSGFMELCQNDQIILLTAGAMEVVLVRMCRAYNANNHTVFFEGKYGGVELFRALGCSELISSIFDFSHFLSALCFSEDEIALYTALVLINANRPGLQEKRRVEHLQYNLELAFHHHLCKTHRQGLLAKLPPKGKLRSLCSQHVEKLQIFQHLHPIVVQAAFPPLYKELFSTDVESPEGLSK
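In this cell-based reporter format, copper sulfate (700 uM final) drives Gal4–ROR gamma fusion expression from a metallothionein promoter in Drosophila Schneider cells; compounds preincubated 1 hr, reporter read after 20 hr at ambient temperature.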
* = called active by the depositor; ? = inconclusive; nt = not tested or not shown; [ ] = remark or other dose. Calls follow the shape of the dose curve; as a rule, active = well fitted curve in the direction sought with a large enough effect; inconclusive = small, poorly fitted or top-dose-only effect, or another doubt; inactive = no such curve, though single readings can be large; an effect the other way counts as inactive or inconclusive. % is scaled to controls: 0 for no effect and ±100 for the full control effect; potency is read from the fitted curve at half-maximal effect.

SMILES	Tau fibril FP	Tau fluor cs	Tau ThT inhib	Gal4-VP16 FLuc	RORgamma inh
COc1ccc2c3c(c(=O)oc2c1)C1O[C@](c2ccsc2)(Cc2cc(C#N)ccc21)O3	nt	nt	nt	-25%[10 µM]	10%[10 µM]
COc1ccc(C2C(C(C)=O)=C(C)N=c3s/c(=C\c4ccco4)c(=O)n32)c(OC)c1 (configuration not stated)	-6%	?	13µM*	1%	-26%
CC[n+]1c(/C=C2/C=C(C)CC(C)C2)sc2ccccc21 (configuration not stated)	-12%	-19%	?	-23%	-15%
COCCNC(=S)NC1CC2CCCC(C1)N2Cc1cccs1 (configuration not stated)	-1%	1%	-5%	-1%	?
Cc1ccc(C)n1-c1ccc(C(=O)/C=C/N(C)C)cc1	3%	-4%	-7%	4%	-1%
C=C1c2ccccc2NC(=S)N1Cc1ccc2c(c1)OCO2	2%	-21%	-11%	?	3.2µM*
CCSc1nnc2n(-c3cccc(C)c3)c(=O)c3c4c(sc3n12)CCCC4	5%	-16%	-19%	nt	nt
C=C1C(=O)[C@]23[C@H](O)[C@H]1CC[C@H]2[C@@]12COC3(O)[C@H](O)[C@@H]1C(C)(C)CC[C@@H]2O	-7%	-1%	-20%	3.5µM*	3.2µM*
COc1ccccc1NC(=S)NCCc1ccc(F)cc1	-5%	-10%	-4%	-2%[10 µM]	5µM*
O=C(Nc1ccc(Cl)cc1)NC1CCCCC1	5%	3%	-1%	?	13%
COc1ccc(Cc2nnc(NC(=O)c3ccccc3F)s2)cc1OC	nt	nt	nt	3%	?
COc1ccc(/C=N/NC(=O)c2cccnc2)c(C(=O)O)c1OC	-7%	-7%	-7%	4%	2%
CS(=O)(=O)c1ncc(Cl)c(C(=O)Nc2ccc(N3CCOCC3)cc2)n1	?	?	3.2µM*	3.2µM*	3.2µM*
O=C(Cc1csc(N2CCOCC2)n1)N/N=C/c1ccc(O)c(O)c1O	32µM*	?	16µM*	-7%	-1%
CCOC1CC(C)(C)NC(=S)N1 (configuration not stated)	-2%	6%	-1%	-3%	-21%
Cc1cnc(CNc2nc(-c3ccccc3C(F)(F)F)nc3ccccc23)cn1	nt	nt	nt	-17%	22%
Cc1[nH]c2c(ccc3cccnc32)c1C	-1%	-19%	?	-28%	0%
Cc1nc(NNC(=O)c2ccc([N+](=O)[O-])cc2)cc(-c2ccccc2)n1	-7%	-29%	?	7.9µM*	2.2µM*
C=CCOC(=O)C1=C(C)NC(=O)NC1/C=C/c1ccccc1 (configuration not stated)	-11%	-5%	0%	0%	-15%
CCCC(=O)NC(c1ccc(OC)c(OC)c1)c1c(O)ccc2ccccc12 (configuration not stated)	5%	-2%	-9%	0%	31%
COc1cccc2c1C(=O)c1c(O)c3c(c(O)c1C2=O)C[C@@](O)(C(=O)CO)C[C@@H]3OC1C[C@@H](N)[C@H](O)[C@H](C)O1 (some centres not stated)	25µM*	9%	5µM*	?	2.5µM*
CC(C)(C)c1ccc(OCC(=O)NC(Cc2c[nH]c3ccccc23)C(=O)O)cc1 (configuration not stated)	6%	-8%	-16%	nt	nt
Cc1ccccc1-n1nc(C(=O)c2cccs2)cc(-c2nc3ccccc3[nH]2)c1=N	3%	-22%	?	0.89µM*	0.71µM*
CN(CC(=O)Nc1cccc(F)c1)C(=O)COc1cccc2c1OC(C)(C)C2	nt	nt	nt	2%	?
Cc1cc(CN(C)C(=O)c2cc(COc3ccc4ncccc4c3)on2)on1	-4%	7%	7%	3.2µM*	7.9µM*
SMILES	Tau fibril FP	Tau fluor cs	Tau ThT inhib	Gal4-VP16 FLuc	RORgamma inh
COc1ccc(NC(=S)Nc2ccccc2)cc1	3%	-1%	1%	?	?
Cc1ccc(-c2csc3ncnc(Sc4nnc(CN5CCCCCC5=O)o4)c23)cc1	?	-4%	?	?	10µM*
Oc1c(Br)cc(/C=N/NC(=S)NCc2ccco2)cc1Br	8%	?	?	-10%	?
COc1ccccc1/C=N/NC(=O)c1ccc(=O)n(C)c1	9%	15%	-2%	8%	-26%
COc1ccccc1CNc1ncnc2ccc(-c3cccc(C#N)c3)cc12	nt	nt	nt	0%	?
CCn1cc(C(=O)O)c(=O)c2cc(F)c(N3CCN(C(=S)NC(=O)c4cccc(F)c4)CC3)cc21	6%	5%	nt	3%	2.8µM*
CC(=O)Nc1ccc(N=Nc2ccc(O)cc2)cc1	4%	-25%	7.9µM*	-5%	?
O=C(N/N=C/c1cc2c(cc1[N+](=O)[O-])OCO2)c1cccnc1	nt	nt	nt	5%	1%
NS(=O)(=O)c1ccc(N/N=C/c2cn(-c3ccccc3)nc2-c2cccs2)c([N+](=O)[O-])c1	16%	?	2.5µM*	1%	-11%
Clc1nssc1=Nc1ccccc1	40µM*	-23%	28µM*	?	?
N#Cc1c2c(c(-c3ccccc3Cl)[nH]c1=S)CCCC2	0%	9%	-12%	16µM*	16µM*
C=CCC1(CC=C)CCCN1C(=O)c1cc(COc2cccc(C(F)(F)F)c2)on1	nt	nt	nt	13µM*	-29%
S=C(NCC1CCCO1)Nc1cccc2ccccc12 (configuration not stated)	-5%	-8%	-10%	?	7.1µM*
CC(C)[C@H](NC(=O)c1ccco1)C(=O)NCc1ccccc1	nt	nt	nt	9%	-9%
CC(=O)N1CCN(c2ccc(NCc3cccs3)cc2)CC1	?	-30%	28µM*	27%	20%
Cc1ccc(NC(=O)CC2Nc3cccc4cccc(c34)NC2=O)cc1 (configuration not stated)	?	14µM*[quencher]	14µM*	nt	nt
CCOC(=O)/C(=N/Nc1ccccc1)Sc1nnc(CCc2ccccc2)n1-c1ccccc1	-1%	-2%	3%	7.1µM*	4.5µM*
CCC(=O)Nc1nc2ccccc2n1CCN(CC)CC	-3%	4%	-2%	-12%	?
O=C(Nc1cccc(Cl)c1)c1ccc(F)c(S(=O)(=O)NCc2ccc3c(c2)OCO3)c1	?	16µM*[quencher]	-14%	-27%	?
